Measured values as given in PubChem BioAssay (Tox21).
Results filed as inconclusive are left out. Calls of active or inactive are those of the source. The call rests on the fitted dose curve; in most records, active means well fitted cell-killing curve with a large enough effect in the repeat runs; inconclusive means weak or mixed curves, or effect the other way; inactive means flat fitted curve, though single readings scatter.
On the % scale 0 is the no-effect control and ±100 the full control effect; potency means the concentration at half of the fitted maximal effect.

Assay: qHTS RealTime-Glo MT Cell Viability Assay in HEK293 cells - 40 hour (AID 1224874); further: nearly all actives have a fitted effect of over 50% in size
Conditions: RealTime-Glo luminescence; max response: active compounds read low
Summary of the method: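 600 cells/well were plated with the nonlytic NanoLuc/prosubstrate reagent, pre-incubated 5 h, then given 23 nL of compound in DMSO. Incubation at 37 C for 40 h, with luminescence from viable-cell-reduced substrate read repeatedly from 0 h.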
In the case of `C=CC(=O)OCCCCCCCCCC`, the max response is reported as 12.1% (inactive).
In the case of `O=C(O)c1ccc2c(c1)nc(C(=O)NC1CCN(C3CC3)CC1)n2Cc1cc(-c2ccc(Cl)s2)on1`, the max response is reported as -1.71% (inactive).
For `CC(COc1ccccc1)NC(C)C(O)c1ccc(O)cc1` (centres undefined), the max response was -6.13% (inactive).
For `CCCCCCCCCCCC(=O)OCC`, the max response was 3.23% (inactive).
In the case of `CCCOC(C)=O`, the max response is reported as -1.95% (inactive).
For `Cc1c(-c2cccnc2)c2ccccc2n1CCCCC(=O)O`, the max response was 2.18% (inactive).
In the case of `CCC(=O)O[C@@H]1C[C@H]2CC[C@]1(C)C2(C)C`, the max response is reported as -11.1% (inactive).
For `O=[N+]([O-])c1cccc(I)c1`, the max response was 0.342% (inactive).
With `O=C(O)c1c2ccccc2cc2ccccc12` the Potency was 38.8 µM (active).
For `O=C(O)c1cccnc1Nc1cccc(C(F)(F)F)c1`, the max response was -4.24% (inactive).
With `Cc1ccc2ccccc2c1[N+](=O)[O-]` the max response was 5.94% (inactive).
In the case of `O=c1c2ccccc2oc2ccccc12`, the max response is reported as -17.5% (inactive).
In the case of `CC(=O)c1ccc(Cl)c(Cl)c1Cl`, the max response is reported as -19.2% (inactive).
For `CCc1cnc(C(=O)O)c(C(=O)O)c1`, the max response was 5.23% (inactive).
For `C=CC(O)CCCCC` (centres undefined), the max response was 0.0439% (inactive).
In the case of `Cc1nc2sccn2c(=O)c1CCN1CCC(=C(c2ccc(F)cc2)c2ccc(F)cc2)CC1`, the Potency is reported as 4.25 µM (active).
With `C=C(C)C(=O)OCCCCCCCCCCOC(=O)C(=C)C` the max response was -16.4% (inactive).
In the case of `C=CC(=O)NC(C)(C)C`, the max response is reported as 1.33% (inactive).
For `COc1ccc(C(=O)Nc2ccccc2)cc1[N+](=O)[O-]`, the Potency was 24.7 µM (active).
In the case of `Sc1nc(S)nc(S)n1`, the max response is reported as 5.08% (inactive).
For `CCCc1ccc(OC)cc1`, the max response was 11.9% (inactive).
For `CC(C)CC(C)(C)C`, the max response was -17.8% (inactive).
For `CC1=C(C)C(=O)C(CCCCC#CCCCC#CCO)=C(C)C1=O`, the Potency was 0.674 µM (active).
With `C(/C=C/C=C/Nc1ccccc1)=Nc1ccccc1` the max response was -15.7% (inactive).
In the case of `OCC(O)c1ccccc1` (centres undefined), the max response is reported as -20.6% (inactive).
In the case of `CO[C@@H]1[C@@H](O[C@@H]2O[C@H](C)[C@@H](O[C@H]3C[C@@](C)(O)[C@@H](O)[C@H](C)O3)[C@H](N(C)C)[C@H]2O)[C@@H](CC=O)C[C@@H](C)[C@@H](O[C@@H]2CC[C@H](N(C)C)[C@@H](C)O2)/C=C/C=C/C[C@@H](C)OC(=O)C[C@H]1OC(C)=O`, the max response is reported as 1.04% (inactive).
With `CC(=O)Nc1ccccc1O` the max response was 2.65% (inactive).
With `Oc1ccc(Oc2ccccc2)cc1` the Potency was 14.7 µM (active).
With `C=C[Si](OCC)(OCC)OCC` the max response was 11.4% (inactive).
In the case of `O=[N+]([O-])c1ccccc1CCO`, the max response is reported as 16.6% (inactive).
For `O=C(Cl)c1cc(Cl)cc(Cl)c1`, the max response was -8.34% (inactive).
With `CCC1=C(C)CN(C(=O)NCCc2ccc(S(=O)(=O)NC(=O)NC3CCC(C)CC3)cc2)C1=O` (centres undefined) the max response was -23% (inactive).
With `CCCCCC1CCC(=O)O1` (centres undefined) the max response was 24.1% (inactive).
With `CCOc1cc(OCC)c(C(C)=O)cc1OCC` the Potency was 19.2 µM (active).
